Ins promoter up – insulin promoter activators in MIN6 cells, imaging, high-content screening, mouse beta cells | MIN6 insulin promoter-GFP reporter; hits give high values | z-score at 5 µM | actives 0.3% (n = 190,000);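 active means z-score above 3 at 5 µM with at least 500 cells counted in the well; inconclusive means wells under 500 cells, flagged as cytotoxic or low count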
L major viab – Leishmania major promastigote growth inhibition, primary screen; AID 1063, 2008; actives 9% (n = 200,000); inhibition, % at 10 µM; Leishmania major promastigotes, resazurin fluorescence viability; in the data active means inhibition above about 50%;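 further: promastigotes grown with compound for 44 hours at 28 °C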
WT yeast gro inh – growth inhibition of WT strain, primary screen, mitochondrial fusion inhibitor project, WT and mutant strains, chemical genetic. mitochondrial fusion phenotypic screen. actives 2.1% (n = 190,000). inhibition, % at 10 µM; in the data active means inhibition above about 58%; tested in S. cerevisiae
Autophagy mod – autophagy modulators in MEF cells, primary screen, imaging, high-content, MEF GFP-LC3 | MEF GFP-LC3 puncta imaging; test concentration mostly 10 µM | calls only at 10 µM (by protocol) | actives 0.98% (n = 190,000);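 active means percentage of spot-positive cells more than 3 SD above its plate mean, without a fluorescence outlier flag or 80% toxicity; inconclusive means no clear call, values can overlap the other calls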
INS promoter inh – inhibitors of insulin promoter-driven GFP, primary screen, imaging, TRM-6 cells (human fetal islet line), eGFP reporter, cell count | AID 1273, 2008 | actives 0.9% (n = 130,000) | inhibition, % at 2 µM | reporter expression induced with tamoxifen;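 active means inhibition above the mean plus 3 SD, with well images judged a real hit on visual review, cut at about 60% in these data, passing the limit was not always enough; inconclusive means inhibition over the cutoff but images rejected on review; inactive means inhibition not above the cutoff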
Of the large screens only hits and unclear results are named; the others gave an inactive call. In the library only some 11% were active in any assay of this set; here they are far more common.

NC(=S)Nc1cccc(F)c1	none (no result: L major viab, WT yeast gro inh, Autophagy mod, INS promoter inh)
COc1ccc(C(C)C)cc1S(=O)(=O)N1CCN(c2ccccc2)CC1	WT yeast gro inh 66.2 (no result: INS promoter inh)
COC(=O)N/N=C/c1cccc(OCCSc2ccc(Cl)cc2)c1	none
Cc1onc(-c2c(Cl)cccc2Cl)c1C(=O)c1c[nH]c(C(=O)NCCCN2CCOCC2)c1	none
CCCCC(=O)Nc1cccc(-c2nc3ncccc3o2)c1	L major viab 100 (no result: INS promoter inh)
O=C(Nn1cnnc1)c1cc(-c2cccc(Br)c2)nc2ccccc12	none (no result: L major viab, WT yeast gro inh, Autophagy mod, INS promoter inh)
N#Cc1cc([N+](=O)[O-])ccc1NC(=O)COC(=O)CC1CCCC1	none (no result: L major viab, WT yeast gro inh, Autophagy mod, INS promoter inh)
CC(=O)c1ccc(Oc2ccc(C(=O)c3ccc(C)c(C)c3)cc2[N+](=O)[O-])cc1	none
CCOCCCn1c(SCC(=O)Nc2cc(C(C)(C)C)nn2-c2ccccc2)nc2ccccc2c1=O	L major viab 72
COc1ccccc1C(=O)N(CCC1CCCN1C)c1nc2ccccc2s1 (stereo not drawn)	L major viab 99.7 (no result: Ins promoter up)
O=C(Nc1cccc(-c2csc(-c3ccccc3)n2)c1)c1cccs1	L major viab 82 (no result: Ins promoter up)
COCCNc1nnc(SCC(=O)Nc2cc(-c3ccccc3)nn2-c2ccccc2)s1	none
CC1=C(C(=O)N2CCOCC2)C(c2cc(C)ccc2C)NC(=S)N1 (stereo not drawn)	none
Cc1cc(-c2ccccc2)nc2cc(C(=O)NCCCn3ccnc3)nn12	none (no result: INS promoter inh)
CCOCCCn1c(SCC(=O)NCc2ccc3c(c2)OCO3)nc2ccccc2c1=O	none
CC(C)(C)n1nnnc1C(c1cccnc1)N(Cc1ccccc1)Cc1ccco1 (stereo not drawn)	L major viab 84.8
CCN(CC)S(=O)(=O)c1cccc(C(=O)Nc2nc3cc4c(cc3s2)OCCO4)c1	L major viab 93
COc1ccc(N2C(=O)CC(NCc3ccc(F)cc3)C2=O)cc1 (stereo not drawn)	Autophagy mod active (no result: Ins promoter up)
Cc1ccc(-n2c(=O)[nH]cc(C(=O)Nc3ccc4c(c3)OCCO4)c2=O)cc1C	INS promoter inh 85.7
Cc1c(-c2cccc(NC(=O)c3cccs3)c2)nc2ncccn12	L major viab 75 (no result: INS promoter inh)
CCOc1ccc(/C=N/OCC(=O)Nc2cc(C)on2)cc1	L major viab 60
Cc1ccc(CNc2ccc3c(c2)OCO3)cc1	L major viab 100, Autophagy mod active (no result: Ins promoter up)
CCO[C@H]1OC(C(=O)NC2CC2)=C[C@@H](C2CC2)[C@@H]1CCCO	none (no result: INS promoter inh)
CCNC(=S)N/N=C(\C)c1ccc(N2CCOCC2)cc1	Autophagy mod active
COc1ccc(N=C2C(=O)N3c4c(cccc42)C(C)=CC3(C)C)cc1	L major viab 97 (no result: INS promoter inh)
COc1ccc(-c2csc(NC(=O)CSc3ncn[nH]3)n2)cc1OC	none (no result: INS promoter inh)
O=C(Nc1cccc(-c2cn3cccnc3n2)c1)c1ccco1	L major viab 100
Cc1nn(-c2ccccc2Cl)c(Cl)c1/C=N/Nc1nc2ccccc2s1	L major viab 59
O=c1cc(C(F)(F)F)[nH]c2c(OC(F)(F)F)cccc12	none (no result: L major viab, WT yeast gro inh, Autophagy mod, INS promoter inh)
CC(C)(C)C1CCC(=NNc2nc3ccccc3[nH]2)CC1 (stereo not drawn)	L major viab 85 (no result: INS promoter inh)
COc1ccc(-c2cnnn2-c2ccc(NC(=O)c3ccc(S(=O)(=O)N4CCCCC4)cc3)cc2)cc1OC	L major viab 96
COc1ccc(-c2cnnc(N/N=C/c3ccc(O)c(OC)c3)n2)cc1	L major viab 54
Cc1ccc(OC(C)C(=O)Nc2ccc(C)c(S(=O)(=O)Nc3ccc(C)cc3C)c2)cc1 (stereo not drawn)	L major viab 67
CC(C)c1cccc(C(C)C)c1NC(=O)c1ccccc1	none
COc1cc(/C=N/Nc2nc(Nc3ccccc3)nc(-n3nc(C)cc3C)n2)cc(OC)c1OC	L major viab 100, Autophagy mod active (no result: Ins promoter up)
CCCN(CCC)CCCNS(=O)(=O)c1cc(Br)cc2c1N(C(C)=O)CC2	L major viab 87.1 (no result: INS promoter inh)
CCC(C)n1c(SCc2ccccc2)nc2ccsc2c1=O (stereo not drawn)	WT yeast gro inh 64.5
Cn1nnnc1Sc1ncnc2scc(-c3ccccc3)c12	L major viab 69.5 (no result: INS promoter inh)
CCCN(CCO)Cc1ccc2ccccc2c1	none
NNc1ccc2c(C(F)(F)F)cc(C(F)(F)F)nc2n1	none
Cc1cc2cc3c(cc2nc1SCC(=O)Nc1nc(C)c(C)s1)OCO3	L major viab 83.2
CCCNC(=O)CN(C)S(=O)(=O)c1ccc(F)cc1	L major viab 64
Cc1nc(-c2cccc(NC(=O)c3cccs3)c2)cs1	none (no result: Ins promoter up)
COc1ccc(C(=O)Sc2ccc(Cl)cc2)cc1OC	L major viab 54 (no result: INS promoter inh)
CCOC(=O)c1c2ccc(OCC(=O)N/N=C/c3ccc(C)cc3)cc2n2ccccc12	Autophagy mod active (no result: INS promoter inh)
COc1cc(OC)c(NC(=O)Cn2cccc2)cc1Cl	none (no result: INS promoter inh)
CC(C)NS(=O)(=O)c1ccc(OCC(=O)Nc2ccc(F)cc2)cc1	none (no result: INS promoter inh)
CCOC(=O)c1c(C)[nH]c(N=Nc2ccccc2)c1C	WT yeast gro inh 75
CCOC(=O)c1c(-c2ccccc2)csc1NC(=O)c1cc(S(=O)(=O)N2CCOCC2)ccc1C	none
CCCOc1ccc(S(=O)(=O)N2CCOCC2)cc1[N+](=O)[O-]	none (no result: Ins promoter up)
O=c1oc2ccccc2c2c1C(c1ccc(Cl)cc1)Nc1ccc3ccccc3c1-2 (stereo not drawn)	L major viab 87
CC(C)Cn1cnc2c(c(-c3ccccc3)c(-c3ccccc3)n2Cc2ccco2)c1=N	L major viab 100, Autophagy mod active
Cc1ccc(C)c(C(=O)N(Cc2nc(-c3ccc(Cl)cc3)no2)C(C)C)c1	WT yeast gro inh 70 (no result: INS promoter inh)
CC(=O)OCC(=O)Nc1c(C)cc(C)cc1C	none
COc1cc(/C=N/Nc2nc(N3CCCC3)nc(N3CCCC3)n2)ccc1O	L major viab 97
CN(C)CCCN(C(=O)c1cccs1)c1nc(-c2ccccc2)cs1	L major viab 100, Autophagy mod active (no result: INS promoter inh)
CC(C)(C)c1ccccc1OCCN1CCCC1	L major viab 90
CC1Sc2n(c3ccccc3[n+]2C)N=C1c1ccccc1 (stereo not drawn)	Ins promoter up inconclusive, L major viab 99
Cn1cc(CN2CCN(CCO)CC2)c(-c2ccc(Oc3ccccc3)cc2)n1	L major viab 51 (no result: INS promoter inh)
COc1ccc(-c2csc(NC(=O)/C(N=Nc3ccccc3)=C(\C)O)n2)cc1	none
O=S(=O)(NNc1ccc(Cl)nn1)c1ccc(F)cc1	L major viab 91 (no result: Ins promoter up, INS promoter inh)
O=C(Nc1nnc(COc2ccc(Cl)cc2)s1)c1cccs1	INS promoter inh 80
C#CCn1c(S(=O)(=O)Cc2ccc(OC)cc2)nc(-c2ccccc2)c1-c1ccccc1	none (no result: Ins promoter up, WT yeast gro inh)
CC1(C(=O)NCc2ccc(Cl)c(Cl)c2)Oc2cccnc2NC1=O (stereo not drawn)	none
CCOC(=O)N1CCC(NC(=O)CCc2nc(-c3ccc(C)cc3)no2)CC1	none

Screening results (PubChem BioAssay)
